Results on 24 compounds are retold here after PubChem BioAssay AID720517 (National Center for Advancing Translational Sciences (NCATS), 2013).

Records with an inconclusive call do not appear. A call without a number means that no potency is given here. The source made the active and inactive calls. Calls follow the shape of the dose curve; as a rule, active = well fitted activation curve with a large enough effect; inconclusive = small, poorly fitted or top-dose-only effect; inactive = flat fitted curve, though single readings scatter.

A short description of the experiment: qHTS for Inhibitors of Cell Surface uPA Generation: FP59 Counterscreen for Cherry-picked Compounds. As to conditions: FP59 anthrax toxin cytotoxicity counterscreen, cells; series mostly up to 115 µM. Background: Quantitative high-throughput screening tests each substance at several concentrations.
For the compound `Cc1ccc2nc(Nc3ccc(Cl)cc3)c3nncn3c2c1`, the Potency entry is “inactive”.

In the case of `Cc1noc(C)c1COc1ccc(C(=O)N2CCN(S(=O)(=O)c3ccc(Cl)cc3)CC2)cc1`, the Potency result was “inactive”.

For `CCOc1cc(S(=O)(=O)NC2CC(C)(C)NC(C)(C)C2)ccc1Cl`, the Potency result is “inactive”.

For the compound `C=CCOC(=O)C1=C[C@@H](c2coc3ccccc3c2=O)C[C@@H](OCc2ccc(CO)cc2)O1`, the Potency entry was “inactive”.

Turning to `O=C(COc1cccc2ccccc12)NNC(=O)c1cnccn1`, the Potency entry was “inactive”.

As for `O=C(Cc1ccc(Cl)cc1)NC(=S)Nc1ccccc1O`, the Potency result was “inactive”.

Regarding `CN(CC(=O)NCc1ccco1)CC(=O)Nc1c(Cl)cccc1Cl`, the Potency result is “inactive”.

Take `COCCNC(=S)N(CCc1c(C)[nH]c2ccccc12)Cc1ccco1`: the Potency entry is “inactive”.

On to `CC1(CC(=O)N/N=C/c2cc(Br)c(O)cc2O)OCCO1`, for which the Potency entry is “inactive”.

Consider `COc1ccc(-n2nnnc2SCC(=O)Nc2nnc(C)s2)cc1`, for which the Potency entry was “inactive”.

With `CCOC(=O)N1CCN(C(=O)c2ccc3c(c2)sc2nc(-c4ccc(OC)cc4)cn23)CC1`, the Potency entry is “inactive”.

As to `CN(C(=O)c1ccccc1C(=O)OCC(=O)NCc1ccccc1)C1CCCCC1`, the Potency entry is “inactive”.

On to `Cc1ccn(CCC(=O)N2CCc3ccccc32)n1`, for which the Potency entry was “inactive”.

In the case of `CCC(NC(=O)Cc1c(C)c2c(cc(C)c3c(C)c(C)oc32)oc1=O)C(=O)O` (centres undefined), the Potency entry is “inactive”.

On to `Cc1cc(C)cc(NC(=O)COC(=O)CCn2c(C)csc2=O)c1`, for which the Potency entry was “inactive”.

Take `[N-]=[N+]=NC1C[C@H](n2ccc(=O)[nH]c2=O)O[C@@H]1CO` (some centres undefined): the Potency result was “inactive”.

In the case of `Cc1ccc(C)c(-c2ccc(=O)n(Cc3c(F)cccc3Cl)n2)c1`, the Potency entry was “inactive”.

As for `CCOC(=O)N1CCN(c2c(NCCCN3CCCCCC3)c(=O)c2=O)CC1`, the Potency entry was “inactive”.

Turning to `CC(C)(C)C(=O)NCCc1nc2ccccc2n1CC(=O)c1ccc(Cl)cc1`, the Potency entry is “inactive”.

As for `CC1(C)CC(=O)C=C(c2ccc3ccccc3c2)C1`, the Potency entry is “inactive”.

As for `O=C(NNC(=O)C1CC(c2cccs2)=NO1)Nc1ccccc1` (centres undefined), the Potency result was “inactive”.

Consider `CCOC(=O)C1CCN(S(=O)(=O)c2c[nH]c(=O)[nH]c2=O)CC1`, for which the Potency result was “inactive”.

Turning to `OCC[C@@H]1C[C@H](O)[C@@H](O)[C@]2(OCCc3ccccc32)O1`, the Potency result was “inactive”.

Take `Cc1nn(C)c(C)c1S(=O)(=O)N1CCC(C(=O)NC2CCCCCC2)CC1`: the Potency entry was “inactive”.
